Screens: PubChem, Broad Institute
NOMO-1 viab = NOMO-1 AML cell viability reduction, primary screen, STK33 inhibitor project, CellTiter-Glo luminescence | NOMO-1 AML viability, 72 h | inhibition, % (no concentration beside the values) | 37,000 compounds, 7.5% hits; in the data active = inhibition above about 80%
Hedgehog inh = Hedgehog pathway signaling inhibitors, primary screen, luminescence, Shh-LIGHT2 cells, Gli-luciferase; AID 2313, 2010; inhibition, % (concentration not given with the values); Shh-LIGHT2 Gli-luciferase reporter, 30 h; 22,000 compounds, 2.1% hits;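 active = mean inhibition across valid replicates above about 65%, limit read from the data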;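 note: pathway switched on by Shh-conditioned medium diluted 1 in 25 in low serum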
MITF inh = inhibitors of MITF, primary screen, MITF inhibitor project, cell-based, luminescence. TRPM1 promoter luciferase, 24 h. inhibition, % (no concentration beside the values). 37,000 compounds, 0.28% hits; in the data active = inhibition above about 85%;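 note: human melanocyte line stably carrying TRPM1 promoter luciferase reporter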
* hit, by the source's call. The list is not random: actives were taken first. Their share in the collection is about 7.9%.

How did C[C@@H]1O[C@@H](O[C@@H]2C=C3CC[C@@H]4C(CC[C@]5(C)[C@@H](c6ccc(=O)oc6)CC[C@]45O)[C@@]3(C)CC2)[C@H](O)[C@H](O)[C@H]1O (some centres undefined) do in these assays?
NOMO-1 viab: 107.7*; Hedgehog inh: 23.1; MITF inh: 20.0

How did C/C1=C/[C@@H](C)C/C=C/[C@H]2[C@@H]3O[C@]3(C)[C@@H](C)[C@H]3[C@H](Cc4c[nH]c5ccccc45)NC(=O)[C@]32C(=O)/C=C\C(=O)[C@@H]1O do in these assays?
Hedgehog inh: 102.3*

Results for C[C@@H]1O[C@@H](O[C@@H]2C=C3CCC4C(CC[C@]5(C)[C@@H](c6ccc(=O)oc6)CC[C@]45O)[C@@]3(C)CC2)[C@H](O)[C@H](O)[C@H]1O (some centres undefined) ?
NOMO-1 viab: 119.7*; Hedgehog inh: -21.0; MITF inh: 41.6

How did COc1cc(C2=NC(O)C(=O)Nc3ccc(Cl)cc32)ccc1O (centres undefined) do in these assays?
NOMO-1 viab: 3.3; Hedgehog inh: -15.5; MITF inh: 3.3

Results for COc1ccc(CC2(CCc3ccncc3)C(=O)NC(=O)N(c3cccc(C)c3)C2=O)c(OC)c1 (centres undefined) ?
NOMO-1 viab: 16.6; MITF inh: -23.5

What do the screens show for `CN1CCN(CC(=O)Nc2ccc(Br)cc2C(=O)c2ccccc2)CC1`?
NOMO-1 viab: 53.0; MITF inh: -12.7

Results for COC1=CC(=O)O[C@@H](CCc2ccccc2)C1 ?
NOMO-1 viab: 12.1; Hedgehog inh: -20.5; MITF inh: -1.8

Results for CC1=CC(=O)C2=C(C)C[C@H](O)[C@@H]3[C@H](OC(=O)[C@@H]3C)[C@@H]12 ?
Hedgehog inh: -17.8

Results for c1ccc(C2CNCc3ccccc32)cc1 (centres undefined) ?
NOMO-1 viab: 24.8; Hedgehog inh: -4.7; MITF inh: 10.7

Results for COc1cc2c(cc1OC)[C@@]13CCN4CC5=CCOC6CC(=O)N2C1[C@H]6[C@H]5C[C@H]43 (some centres undefined) ?
NOMO-1 viab: 5.8; Hedgehog inh: -20.4; MITF inh: -7.6

How did CCOC(=O)C1=C(N)Oc2c(c(=O)oc3ccccc23)C12C(=O)N(CC(=O)OC)c1ccccc12 (centres undefined) do in these assays?
NOMO-1 viab: 5.9; Hedgehog inh: -9.3; MITF inh: 5.5

Results for CC(C)[C@H]1C(=O)O[C@H](C(C)C)C(=O)N(C)[C@@H](C(C)C)C(=O)O[C@H](C(C)C)C(=O)N(C)[C@@H](C(C)C)C(=O)O[C@H](C(C)C)C(=O)N1C ?
NOMO-1 viab: 118.9*; Hedgehog inh: 22.1; MITF inh: 75.4

What do the screens show for `CCC(C)(O)C(=O)O[C@H]1C(=O)O[C@@H]2C[C@H]3C(C)=CC(=O)[C@@H](O)[C@]3(C)[C@H]3[C@@]4(O)OC[C@]32[C@@H]1[C@@H](C)[C@H]4O` (some centres undefined)?
NOMO-1 viab: 124.1*; Hedgehog inh: 67.3*; MITF inh: 91.6*

What do the screens show for `COC1CC(OC2CCC3(C)C(CCC4C3CCC3(C)C(C5=CC(=O)OC5)C(OC(C)=O)CC43O)C2)OC(C)C1OC1OC(COC2OC(CO)C(O)C(O)C2O)C(O)C(O)C1O` (centres undefined)?
NOMO-1 viab: 109.6*; Hedgehog inh: 3.1; MITF inh: 20.1

How did O=c1cc(O)c2ccccc2o1 do in these assays?
NOMO-1 viab: 7.2; Hedgehog inh: -21.9; MITF inh: -0.9

How did Cc1ccc(S(=O)(=O)N2CCCCC2)cc1C(=O)Oc1cccc2cccnc12 do in these assays?
NOMO-1 viab: 116.2*; Hedgehog inh: -14.3; MITF inh: -27.9

Results for CC1(C)C(C(=O)Nc2nccs2)C1(C)C ?
NOMO-1 viab: 11.4; Hedgehog inh: -29.8; MITF inh: -2.8

How did CC(C)(C)c1cc(C=C(C#N)C#N)cc(Br)c1O do in these assays?
NOMO-1 viab: 57.3; Hedgehog inh: 88.1*; MITF inh: 78.3

Results for O=C(Cn1cc(C(=O)c2ccccc2)c2ccccc21)Nc1ccc(F)cc1 ?
NOMO-1 viab: 49.3; MITF inh: 37.9

How did Cc1cccc(NC(=O)Cn2cc(C(=O)c3ccccc3)c3ccccc32)c1C do in these assays?
NOMO-1 viab: 42.0; MITF inh: 76.0

Results for C=CCN1CCc2cccc3c2[C@H]1Cc1ccc(O)c(O)c1-3 ?
NOMO-1 viab: 114.4*; Hedgehog inh: -16.6; MITF inh: -8.6

What do the screens show for `COc1ccc(CC2C(=O)OCC2Cc2ccc3c(c2)OCO3)cc1OC` (centres undefined)?
NOMO-1 viab: 8.5; Hedgehog inh: 12.1; MITF inh: 6.5

What do the screens show for `CC1(C)C(C(=O)Nc2ccc(S(=O)(=O)c3ccc(NC(=O)C4C(C)(C)C4(C)C)cc3)cc2)C1(C)C`?
NOMO-1 viab: -2.2; Hedgehog inh: -20.2; MITF inh: -8.7

What do the screens show for `O=C1NC(=O)C(=Cc2cn(Cc3ccccc3)c3ccccc23)C(=O)N1`?
NOMO-1 viab: 125.6*; Hedgehog inh: -8.0; MITF inh: -1.5

What do the screens show for `OC[C@H]1O[C@@H](n2cnc3cc(Cl)c(Cl)cc32)C(O)[C@H]1O` (some centres undefined)?
NOMO-1 viab: 86.9*; Hedgehog inh: 39.4; MITF inh: -21.5

What do the screens show for `COc1cc(CNCCc2c[nH]c3ccccc23)c([N+](=O)[O-])cc1OC`?
NOMO-1 viab: 5.5; MITF inh: -4.6

What do the screens show for `C=CCN1CC[C@]23c4c5ccc(O)c4O[C@H]2C(=O)CC[C@@]3(O)[C@H]1C5`?
NOMO-1 viab: -3.4; Hedgehog inh: -24.8; MITF inh: -14.8

Results for COC(=O)C12CC3CC(C(C)O)C1N(CCc1c2[nH]c2cc(OC)ccc12)C3 (centres undefined) ?
Hedgehog inh: -56.9

What do the screens show for `Cn1cnc(-n2oo2)c1C#N`?
NOMO-1 viab: 18.7; Hedgehog inh: -38.4; MITF inh: 28.7

Results for CN1C2CCCC1CC(=O)C2 ?
NOMO-1 viab: 4.5; Hedgehog inh: -34.2; MITF inh: 14.4

Results for CN1CC(C(=O)N[C@]2(C)O[C@@]3(O)[C@@H]4CCCN4C(=O)[C@H](Cc4ccccc4)N3C2=O)C=C2c3cccc4[nH]cc(c34)C[C@H]21 (some centres undefined) ?
NOMO-1 viab: 14.4; Hedgehog inh: -13.8; MITF inh: -12.8

Results for COc1ccc(CCNCc2cccnc2)cc1OC ?
NOMO-1 viab: 19.5; MITF inh: 1.4

Results for CC(C)N(C(=O)SCC(Cl)=C(Cl)Cl)C(C)C ?
NOMO-1 viab: 10.4; Hedgehog inh: -5.7; MITF inh: 7.2

Results for NC1=C(C(=O)OCc2ccccc2)C2(C(=O)Nc3ccc(Br)cc32)C2=C(O1)C(=O)CCC2 (centres undefined) ?
NOMO-1 viab: 45.0; Hedgehog inh: -16.0; MITF inh: 9.9

How did CC(=O)OC[C@]12C[C@H](O)C(C)=C[C@H]1O[C@@H]1[C@H](O)[C@@H](OC(C)=O)[C@@]2(C)[C@]12CO2 do in these assays?
NOMO-1 viab: 122.9*; Hedgehog inh: 95.8*; MITF inh: 90.2*
